Source: PubChem (National Center for Advancing Translational Sciences (NCATS))
An excerpt weighted towards active compounds, which were near 21% of everything screened.
Shiga toxin inh = A qHTS for Small Molecule Inhibitors of Shiga Toxin. Vero cells, Shiga toxin protein synthesis inhibition reporter. inhibition, % at 38.7 µM. hit rate 9.2% among 290,000. AID 2315, 2010; in the data active = inhibition mostly above about 28%, no sharp cut-off; inactive = mostly below about 43%; also: 0% is about no effect
AMA1 RON2 block = qHTS for Inhibitors of AMA1-RON; Towards Development of Antimalarial Drug Lead: Primary Screen; hit rate 0.2% among 360,000; AlphaScreen AMA1-biotinylated RON2 peptide binding; Potency, µM (doses to about 58.2 µM), without a hit: at the highest dose activity change, negative = inhibition, usual class: inhibitors;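 also: potency is read from the fitted curve at half-maximal effect; 0% = vehicle wells and -100% = peptide control; nearly all actives have a fitted effect of over 45% in size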
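AMA1 (3D7) with his tag at 25 nM final met compounds first, then biotinylated RON2 peptide at 25 nM; detection used donor plus acceptor beads, 10 µg/mL apiece, read by AlphaScreen after 30 min at room temperature.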
Pf growth 96h = Primary qHTS for delayed death inhibitors of the malarial parasite plastid, 96 hour incubation; P. falciparum luciferase reporter growth, 96 h; hit rate 6.9% among 320,000; Potency, µM (top dose mostly 28.7 µM), without a hit: at the highest dose activity change, negative = inhibition, usual class: inhibitors; also: potency is read from the fitted curve at half-maximal effect; % is scaled to controls: 0 for no effect and ±100 for the full control effect
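Two parasite generations (96 h, 37 C, 5% CO2) of compound exposure in infected erythrocytes (0.05% parasitemia, 2% hematocrit). Luciferase-reporter P. falciparum; decreased luminescence indicates inhibited growth, aimed at apicoplast-acting delayed death.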
Cycloheximide cs = Cycloheximide Counterscreen for Small Molecule Inhibitors of Shiga Toxin; cell reporter, cycloheximide protein synthesis inhibition counterscreen; max response, %; hit rate 12% among 300,000; in the data active = max response mostly above about 13%, no sharp cut-off; inactive = mostly below about 14%; also: read at 38.3 µM for the half of the compounds with a filed dose; 0% is about no effect
HCV inhibitor = qHTS Assay for Inhibitors of Hepatitis C Virus (HCV). hit rate 3.4% among 340,000. Potency, µM (doses to about 41.8 µM), for inactives: at the top dose activity change, negative = inhibition, most hits filed as inhibitors. Huh7.5.1 HCVcc-Cre infection, luciferase reporter, 44 h; also: potency is read from the fitted curve at half-maximal effect; % is scaled to controls: 0 for no effect and ±100 for the full control effect
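A cell-based infection assay in which seeded cells (1,000 per well) receive test compound after 4 h, are inoculated with HCVcc-Cre at approximately 0.5 moi, and are incubated 44 h before luminescence detection.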
Pf growth 48h = Primary qHTS for delayed death inhibitors of the malarial parasite plastid, 48 hour incubation; hit rate 5.9% among 310,000; P. falciparum luciferase growth in erythrocytes, 48 h; Potency, µM (doses to about 28.7 µM), for the others: top-dose activity change, negative = inhibition, most hits filed as inhibitors; also: potency is read from the fitted curve at half-maximal effect; % is scaled to controls: 0 for no effect and ±100 for the full control effect
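Read-out is firefly luciferase luminescence from an integrated reporter in P. falciparum, so falling signal marks reduced parasite growth. Infected erythrocytes were at 2% hematocrit and 0.1% parasitemia (final) in Albumax-supplemented RPMI 1640.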
The depositor's hits bear a star; u = inconclusive; x = not tested or not shown. Unless noted, calls follow the shape of the dose curve; as a rule, active = well fitted curve in the direction sought with a large enough effect; inconclusive = small, poorly fitted or top-dose-only effect, or another doubt; inactive = no such curve, though single readings can be large; an effect the other way counts as inactive or inconclusive.

SMILES	Shiga toxin inh	AMA1 RON2 block	Pf growth 96h	Cycloheximide cs	HCV inhibitor	Pf growth 48h
COc1ccccc1-n1cnc2cc(NCc3ccccn3)ccc21	112.8*	-23.8%	-22.2%	37.6*	5.9%	u
COc1ccc(CC(N)c2csc(Nc3nccc(C(F)(F)F)n3)n2)cc1 (stereo unspecified)	x	74.9%	x	x	x	x
CCn1cc(Br)c(C(=O)Nc2ccc(Cl)cc2Cl)n1	54.8	6.6%	47.5%	25.5*	-12.0%	x
COc1ccc(CNc2nc(-c3ccccc3)nn2C(=O)c2ccc([N+](=O)[O-])cc2)cc1	75.3*	3.3%	-22.9%	32.2*	-1.3%	63.0%
CCc1cc(=O)oc2cc(OCC(=O)NCCCN3CCCC3=O)c(Cl)cc12	3.1	-6.0%	11.7µM*	3.1	-17.4%	u
CCn1ccnc1CN(C)C(=O)c1cc(COc2ccccc2SC)on1	95.6*	10.1%	u	53.4*	-25.4%	-8.0%
COC(=O)c1sc(NC(=S)NC(=O)c2ccccc2F)nc1C	160.3*	-2.5%	-17.5%	51.0*	u	238.6%
COc1cccc(C(=O)N/N=c2/oc3ccccc3cc2C(N)=O)c1	-5.3	56.6%	27.6%	-0.9	-13.2%	-5.8%
CC1COC(Cn2c3ccccc3c3ccccc32)O1 (stereo unspecified)	27.2	-12.6%	-5.9%	-0.7	-26.2%	3.9%
CNC(=S)NNC(=O)c1ccc2c(c1)OCO2	52.4*	89.2%	0.5%	9.1	3.9%	6.8%
CN(C)CCN(C(=O)c1cc(Cl)sc1Cl)c1nc2ccc(F)cc2s1	33.2	-16.4%	14.1%	-3.1	3.8%	56.7%
COc1cc(NS(=O)(=O)c2c(C(=O)N3CCOCC3)c(C)n(C)c2C)cc(OC)c1OC	-5.2	15.6%	u	0.7	22.1%	31.5%
COC(=O)c1sccc1NC(=S)N1CCN(C)CC1	-2.7	-7.9%	u	-1.6	u	u
Oc1ccccc1C1CC(c2cccs2)=NC(c2cccc(Br)c2)N1 (stereo unspecified)	70.5*	-1.5%	2.62µM*	42.2*	21.9%	u
C/C(=N\OCc1ccc(C#N)cc1)c1ccccc1	70.2*	28.1%	388.3%	42.5*	2.8%	300.7%
C#CCOCCOCCOCCNc1nc(N2CCN(C(=O)[C@H](CCCCN)n3cc([C@@H](N)[C@H](C)CC)nn3)CC2)nc(N2CCN(C(=O)[C@H](CCC(=O)O)n3cc([C@@H](N)CCSC)nn3)CC2)n1	x	12.3%	x	x	1.9%	x
Cc1cccc(OCCn2c(-c3ccco3)nc3ccccc32)c1	23.2	-24.6%	u	25.7*	u	u
O[C@@H]1CO[C@H]2C1OC[C@@H]2O (stereo partly specified)	-4.3	x	x	-6.2	x	x
CCn1cc(/C=C(\NC(=O)c2ccccc2Cl)C(=O)NCCN2CCOCC2)c2ccccc21	-13.5	1.2%	u	0.7	-20.2%	-2.1%
CCNC(=S)NNC(=O)c1csc(C)c1	4.8	17.0%	-8.9%	5.5	30.2%	4.5%
Cc1cc(C(=O)NC2CCCc3c2cnn3-c2ccc(C(C)(C)C)cc2)n[nH]1 (stereo unspecified)	8.4	1.3%	0.9%	16.9	11.2µM*	-17.6%
Cc1ccc(CC(=O)NCCN2CCOCC2)cc1	-3.0	-1.1%	u	-3.0	9.5%	2.7%
Cc1c(C(=O)OC(C)C)sc(NC(=O)c2cnccn2)c1C(=O)OC(C)C	x	39.5%	x	x	-11.0%	x
CSc1nc(N(C)NC(=O)c2ccc(Cl)cc2)c2ccccc2n1	-10.0	-12.9%	3.7µM*	-2.5	u	3.29µM*
CC(C)CNS(=O)(=O)c1ccc(OCC(=O)NCC2CCCO2)c(Cl)c1 (stereo unspecified)	-9.3	0.8%	u	0.4	4.9%	-14.1%
SMILES	Shiga toxin inh	AMA1 RON2 block	Pf growth 96h	Cycloheximide cs	HCV inhibitor	Pf growth 48h
O=C(NCCCn1ccnc1)C(=O)NCc1ccc(Cl)cc1	-2.4	-17.1%	-19.8%	-3.8	12.6%	-28.2%
Cc1cc(Br)ccc1NC(=O)CNC(=O)CNc1cccc([N+](=O)[O-])c1	x	19.6%	9.7%	x	-25.0%	-19.7%
c1ccc(CN2CCN(c3nc4ccccc4n4cnnc34)CC2)cc1	4.5	-9.3%	-5.3%	-4.7	-6.6%	x
CCNC(=O)C1(C)CCN(C(=O)c2ccc3ccccc3c2)C1 (stereo unspecified)	x	-11.0%	x	x	x	x
COc1cc(OC)c(-c2nc3ccccc3s2)cc1OC	33.2*	0.3%	u	23.6*	11.2µM*	-12.0%
O=C1CSC(c2ccccn2)N1c1ccccc1 (stereo unspecified)	-21.7	2.8%	-20.0%	-4.4	x	31.5%
S=C1NCCc2ccccc2C1c1ccccc1Cl (stereo unspecified)	-4.6	16.5%	u	-4.1	6.2%	13.1µM*
Cc1sc(N)nc1-c1ccccc1	-0.8	2.9%	u	9.8	2.8%	29.1%
O=C(Nc1ccc(F)c([N+](=O)[O-])c1)c1ccc2c(c1)C(=O)OC2=O	-12.3	x	54.1%	1.6	x	43.6%
C=CCc1c(C)nc(-c2ccccc2)nc1N/N=C/c1ccncc1	30.1	44.5%	u	23.1*	u	u
Cc1cccc(NC(=S)NC23CN4CN(CN(C4)C2)C3)c1C	33.5	6.4%	u	6.0	-6.1%	7.7%
COc1ccc(CNC(=O)CN2CCC(NC(=O)c3ccccc3C)CC2)cc1	-8.5	26.9%	30.4%	-3.3	-13.8%	7.0%
CN(C)c1ccc(C(=O)NNC(=O)c2ccc(Cl)cc2)cc1	11.8	33.0%	52.8%	11.5	-27.1%	24.3%
CNC(=O)c1cc2ccc(OC)cc2oc1=O	15.0	18.3%	x	12.2*	20.5%	34.5%
CNC(=S)NNC(=O)c1cc(-c2cccnc2)nc2ccccc12	27.1	94.2%	u	17.4	-1.8%	4.7%
C/C(=N\OCc1ccc(C#N)cc1)c1ccc(S(=O)(=O)N(C)C)cc1	80.4*	-6.5%	u	48.4*	u	-2.1%
O=C(NC1CCCC1)c1csc2c1CCCC2	38.3	-2.7%	25.4%	28.0	3.4%	24.8%
Cc1cc(/C=C(\C#N)C(=O)OCC(=O)N(C)c2c(N)n(Cc3ccccc3)c(=O)[nH]c2=O)c(C)n1CC(C)C	x	-6.6%	x	x	x	x
